The record followed here is the supplement of paper PMC11732987, “Enantioselective OTUD7B fragment discovery through chemoproteomics screening and high-throughput optimisation” (Communications Chemistry, 2025).

The target of this experiment is T1, VCPIP1 (UniProt Q96JH7).
T1 sequence (whole entry): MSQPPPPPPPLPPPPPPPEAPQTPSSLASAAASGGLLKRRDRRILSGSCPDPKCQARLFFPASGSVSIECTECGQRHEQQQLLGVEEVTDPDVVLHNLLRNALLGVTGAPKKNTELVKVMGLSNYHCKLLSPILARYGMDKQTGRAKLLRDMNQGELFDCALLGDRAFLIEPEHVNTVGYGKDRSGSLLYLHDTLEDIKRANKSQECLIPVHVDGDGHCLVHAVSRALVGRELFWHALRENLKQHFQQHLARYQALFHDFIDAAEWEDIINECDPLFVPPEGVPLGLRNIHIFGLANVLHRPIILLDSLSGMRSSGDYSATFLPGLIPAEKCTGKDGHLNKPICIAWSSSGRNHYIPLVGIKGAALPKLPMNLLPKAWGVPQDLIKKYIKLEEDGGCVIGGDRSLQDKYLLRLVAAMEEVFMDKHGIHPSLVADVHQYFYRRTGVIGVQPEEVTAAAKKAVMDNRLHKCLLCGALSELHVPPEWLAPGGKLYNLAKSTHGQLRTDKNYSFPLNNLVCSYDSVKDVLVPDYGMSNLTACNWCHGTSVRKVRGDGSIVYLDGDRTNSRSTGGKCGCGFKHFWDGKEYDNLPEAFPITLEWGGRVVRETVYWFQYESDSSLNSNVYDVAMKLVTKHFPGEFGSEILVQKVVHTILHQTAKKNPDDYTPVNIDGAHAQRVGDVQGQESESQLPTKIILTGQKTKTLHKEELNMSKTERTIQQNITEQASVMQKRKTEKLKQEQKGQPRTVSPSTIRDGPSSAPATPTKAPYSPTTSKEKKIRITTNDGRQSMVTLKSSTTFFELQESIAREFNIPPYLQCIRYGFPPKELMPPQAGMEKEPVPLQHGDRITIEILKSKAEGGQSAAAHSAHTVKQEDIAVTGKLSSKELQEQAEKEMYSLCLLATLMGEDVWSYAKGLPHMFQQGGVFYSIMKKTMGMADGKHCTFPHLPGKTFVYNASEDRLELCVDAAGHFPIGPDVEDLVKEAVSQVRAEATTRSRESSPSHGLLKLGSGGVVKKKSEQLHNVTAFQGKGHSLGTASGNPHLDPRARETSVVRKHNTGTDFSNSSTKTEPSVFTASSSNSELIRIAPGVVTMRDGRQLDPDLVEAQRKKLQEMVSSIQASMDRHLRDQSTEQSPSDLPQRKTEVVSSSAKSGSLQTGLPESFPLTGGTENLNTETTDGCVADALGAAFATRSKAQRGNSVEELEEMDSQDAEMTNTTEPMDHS
The experiment can be described thus: log2 ratio of Biotin-Ahx-Ub-VS probe labelling (fragment/DMSO); higher = less target engagement (more negative = stronger competition), active = hit call of the paper (q ≤ 0.05, log2 ratio ≤ -1). Particulars: compound concentration: 200 uM; treatment time: 3 h. The procedure:
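Competitive ABPP in HEK293T cell lysate. Lysates were treated with each chloroacetamide fragment at 200 µM for 3 h, then with Biotin-Ahx-Ub-VS (0.5 µM, 1 h), NeutrAvidin-enriched and analysed by diaPASEF LC-MS/MS. Protein LFQ was median-normalised; average log2 ratio is fragment/DMSO from an unpaired t-test (n=3 treated, n=44 DMSO). Hits: q ≤ 0.05, log2 ratio ≤ -1, unique peptides ≥ 2.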
As to `O=C(CCl)Nc1cc(Cl)ccc1C(=O)O`, the “log2 ratio of Biotin-Ahx-Ub-VS probe labelling” value (shortened to “log2 ratio”) is -0.241 (inactive).

`Cc1cccc(NC(=O)CCl)c1C`: the “log2 ratio” value is -0.666 (inactive).

With `O=C(CCl)N1CCC(c2ccn[nH]2)C1` (stereo not given), the “log2 ratio” value is -0.333 (inactive).

Consider `O=C(CCl)NC1CCC2(CC1)OCCO2`, for which the “log2 ratio” value was -0.827 (inactive).

Take `O=C(CCl)N1CCc2ccccc2C(O)C1` (stereo not given): the “log2 ratio” value was -0.506 (inactive).

In the case of `CN1C(=O)c2ccc(NC(=O)CCl)cc2C1=O`, the “log2 ratio” value was -2.49 (active).

As to `CC(=O)C1CCCCN1C(=O)CCl` (stereo not given), the “log2 ratio” value was -0.0774 (inactive).

`Cc1ncsc1CCNC(=O)CCl`: the “log2 ratio” value was 0.0583 (inactive).

With `O=C(CCl)NCc1ccc(N2CCOCC2)nc1`, the “log2 ratio” value is -2 (active).

For `O=C(CCl)N1CCCN(C(=O)c2ccc(Cl)cc2)CC1`, the “log2 ratio” value is -0.589 (inactive).

In the case of `O=C(CCl)N1CCN2C(=O)CCC2C1` (stereo not given), the “log2 ratio” value is -0.0347 (inactive).

As to `CC(NC(=O)CCl)c1cccc(Cl)c1` (stereo not given), the “log2 ratio” value is -1.59 (active).

On to `Cc1conc1C1CN(C(=O)CCl)C1`, for which the “log2 ratio” value was -0.949 (inactive).

Consider `O=C(CCl)N1CCCCCC1c1ncon1` (stereo not given), for which the “log2 ratio” value is -0.233 (inactive).

As to `Cl.Cn1cnc2cc(CNC(=O)CCl)ccc21`, the “log2 ratio” value was -1.11 (active).

For `Cc1ccc(CNC(=O)CCl)nc1C.Cl`, the “log2 ratio” value is -2.09 (active).

Consider `CC(NC(=O)CCl)c1cnn(C2CC2)c1` (stereo not given), for which the “log2 ratio” value is -1.15 (active).

For `NC(=O)C(Cc1ccccc1)NC(=O)CCl` (stereo not given), the “log2 ratio” value was -0.38 (inactive).

For the compound `O=C(CCl)NCCC1COCCO1` (stereo not given), the “log2 ratio” value was -0.791 (inactive).

On to `COc1ccc(-c2csc(NC(=O)CCl)n2)cc1`, for which the “log2 ratio” value was -1.46 (active).

Regarding `O=C(CCl)Nc1cc2c(cc1Cl)OCCO2`, the “log2 ratio” value is -0.947 (inactive).

Take `CS(=O)(=O)N1CCCN(C(=O)CCl)CC1`: the “log2 ratio” value was -0.326 (inactive).

Take `Cc1ccc(N(CCC#N)C(=O)CCl)cc1C`: the “log2 ratio” value is -2.17 (active).

For the compound `C[C@@H](NC(=O)CCl)c1cccc(C#N)c1`, the “log2 ratio” value was -0.466 (inactive).

For `O=C(CCl)NCC1(c2ccccc2)CC1`, the “log2 ratio” value was -2.43 (active).

Regarding `Cc1nnc(C(NC(=O)CCl)c2ccccc2)n1C` (stereo not given), the “log2 ratio” value was 0.452 (inactive).

As to `O=C(CCl)N1CCOC(c2cccc(F)c2)C1` (stereo not given), the “log2 ratio” value was -1.67 (active).

Regarding `O=C(CCl)Nc1nnc(CC(F)(F)F)o1`, the “log2 ratio” value was -0.723 (inactive).

For the compound `Cc1cccn2cc(CCNC(=O)CCl)nc12.Cl`, the “log2 ratio” value is -1.07 (active).

As to `O=C(CCl)N[C@H]1CCS(=O)(=O)c2ccccc21`, the “log2 ratio” value is -0.862 (inactive).

`Cc1c(NC(=O)CCl)c(=O)n(-c2ccccc2)n1C`: the “log2 ratio” value is -0.255 (inactive).

As to `CC1(NC(=O)CCl)CCS(=O)(=O)C1` (stereo not given), the “log2 ratio” value was -0.848 (inactive).

Turning to `O=C(CCl)N1CCC(c2noc3cc(F)ccc23)CC1`, the “log2 ratio” value is -2.98 (active).

Consider `Cc1ccc(C)c(NC(=O)CCl)c1`, for which the “log2 ratio” value was -1.52 (active).

Consider `O=C(CCl)N1CCC(C(=O)N2CCCC2)CC1`, for which the “log2 ratio” value is -0.191 (inactive).

Consider `CN(CCC(O)c1ccc(Br)cc1)C(=O)CCl` (stereo not given), for which the “log2 ratio” value is -2.63 (active).

For the compound `O=C(CCl)N1CC=C(c2c[nH]c3ccccc23)CC1`, the “log2 ratio” value is -2.41 (active).

For `Cc1cc(C(=O)NC2CCN(C(=O)CCl)CC2)no1`, the “log2 ratio” value was -0.548 (inactive).

As for `Cc1ccc(N(C(=O)CCl)C2C=CS(=O)(=O)C2)cc1` (stereo not given), the “log2 ratio” value was -0.0885 (inactive).

As to `O=C(CCl)N1CCC[C@@H]1c1ccon1`, the “log2 ratio” value is -0.499 (inactive).
